Laboratory results published in PubChem BioAssay (NCATS).
Values without a mark were called inactive. Calls come from the whole dose curve; as a rule, active = well fitted curve in the direction sought with a large enough effect (not every such curve was filed as active); inconclusive = small, poorly fitted or top-dose-only effect, or effect the other way, or another doubt; inactive = no such curve, though single readings can be large or run the other way.

The compounds below were run against Pyruvate kinase PKM (Homo sapiens) (UniProt P14618) (assay: qHTS Assay for Activators of Human Muscle Pyruvate Kinase (AID 954;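 note: 0% = uninhibited enzyme and -100% = no enzyme or full thiadiazolimine inhibition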)). Details: purified human muscle pyruvate kinase, luciferase-coupled luminescence, 1 h; series mostly up to 57.5 µM; activity change, negative = inhibition: at the top concentration.
Pyruvate kinase PKM (Homo sapiens), sequence (P14618 whole entry, looked up): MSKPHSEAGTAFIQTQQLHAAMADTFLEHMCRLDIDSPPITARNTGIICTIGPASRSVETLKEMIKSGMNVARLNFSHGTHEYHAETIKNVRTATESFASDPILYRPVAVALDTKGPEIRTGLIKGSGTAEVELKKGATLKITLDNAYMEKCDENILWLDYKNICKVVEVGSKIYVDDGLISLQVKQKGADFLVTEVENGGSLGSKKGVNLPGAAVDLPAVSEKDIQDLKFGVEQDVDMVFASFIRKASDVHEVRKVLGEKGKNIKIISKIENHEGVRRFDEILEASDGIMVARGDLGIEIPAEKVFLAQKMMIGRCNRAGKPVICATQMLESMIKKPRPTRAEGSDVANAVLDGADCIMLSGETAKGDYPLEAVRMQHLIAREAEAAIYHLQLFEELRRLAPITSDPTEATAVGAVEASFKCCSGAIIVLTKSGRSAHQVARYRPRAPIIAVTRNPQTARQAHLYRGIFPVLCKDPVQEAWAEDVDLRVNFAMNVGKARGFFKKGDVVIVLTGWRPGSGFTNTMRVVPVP
Summary of the method: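 Luminescence from a luciferase ATP-detection/stop reagent reported PKM2 activity. Reactions contained 0.1 nM purified human enzyme, 0.5 mM PEP, 0.1 mM ADP and 7 mM MgCl2 at pH 7.2, run 1 h at RT.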

**Q.** C[C@]12C=CC(=O)C=C1CC[C@H]1[C@@H]3C[C@@H](O)[C@](O)(C(=O)CO)[C@@]3(C)C[C@H](O)[C@@]12F was tested. Which “activity change, negative = inhibition” value did it give?
**A.** The value was -6.11%.

**Q.** How did the “activity change, negative = inhibition” value turn out when CCNC(=O)N1CCN(CCCC(c2ccc(F)cc2)c2ccc(F)cc2)CC1 was run?
**A.** Its value is -10.8%.

**Q.** How did the “activity change, negative = inhibition” value turn out when C[N+](C)(C)CCOC(N)=O was run?
**A.** The value was -5.71%.

**Q.** Which “activity change, negative = inhibition” value does the source give for CN1CCN(CC(=O)N2c3ccccc3C(=O)Nc3cccnc32)CC1 here?
**A.** The value was -9.76%.

**Q.** How did the “activity change, negative = inhibition” value turn out when CNCCCN1c2ccccc2CCc2ccccc21 was run?
**A.** Its value is -5.41%.

**Q.** Which “activity change, negative = inhibition” value does the source give for O=C(O)CN(CCOCCOCCN(CC(=O)O)CC(=O)O)CC(=O)O here?
**A.** The value was -4.87%.

**Q.** With CN(C)C(=O)Oc1ccc[n+](C)c1 as the compound, how does the “activity change, negative = inhibition” value read?
**A.** The value was 1.28%.

**Q.** With CCC(=O)c1ccc2c(c1)N(CCCN(C)C)c1ccccc1S2 as the compound, how does the “activity change, negative = inhibition” value read?
**A.** The value was -11.2%.

**Q.** For Cc1nc2sccn2c(=O)c1CCN1CCC(=C(c2ccc(F)cc2)c2ccc(F)cc2)CC1, which “activity change, negative = inhibition” value is on record?
**A.** Its value is -21.2%.

**Q.** With CCO/C([O-])=N/c1c[n+](N2CCOCC2)no1 as the compound, how does the “activity change, negative = inhibition” value read?
**A.** Its value is -10.3%.

**Q.** Which “activity change, negative = inhibition” value does the source give for C(=C\c1ccccc1)/CN1CCN(C(c2ccccc2)c2ccccc2)CC1 here?
**A.** The value was 2.43%.

**Q.** For NCCCNCCSP(=O)(O)O, which “activity change, negative = inhibition” value is on record?
**A.** Its value is -9.4%.

**Q.** For C[n+]1cc2c3c(ccc2c2ccc4cc5c(cc4c21)OCO5)OCO3, which “activity change, negative = inhibition” value is on record?
**A.** The value was -87.6%.

**Q.** For CN(C)C(=O)Oc1cccc([N+](C)(C)C)c1, which “activity change, negative = inhibition” value is on record?
**A.** The value was -9.31%.

**Q.** Which “activity change, negative = inhibition” value does the source give for CCn1nc(C(=O)O)c(=O)c2cc3c(cc21)OCO3 here?
**A.** The value was -21.9%.

**Q.** Which “activity change, negative = inhibition” value does the source give for Nc1ncn([C@@H]2O[C@H](CO)[C@@H](O)[C@H]2O)c(=O)n1 here?
**A.** The value was -13.7%.

**Q.** For Cc1ccc(=O)n(-c2ccccc2)c1, which “activity change, negative = inhibition” value is on record?
**A.** Its value is -1.37%.

**Q.** With CCCN(CCC)CCc1cccc2c1CC(=O)N2 as the compound, how does the “activity change, negative = inhibition” value read?
**A.** Its value is -18.1%.

**Q.** Which “activity change, negative = inhibition” value does the source give for O=C(O)CP(=O)(O)O here?
**A.** The value was -7.64%.

**Q.** Cc1ccc(Cl)c(Nc2ccccc2C(=O)O)c1Cl was tested. Which “activity change, negative = inhibition” value did it give?
**A.** The value was -6.12%.

**Q.** How did the “activity change, negative = inhibition” value turn out when C#CCN(C)CCCOc1ccc(Cl)cc1Cl was run?
**A.** The value was -14%.
